Laboratory results as given in PubChem BioAssay AID651597 (National Center for Advancing Translational Sciences (NCATS), 2012).
About 390 (35%) of roughly 1,100 compounds were called active. Roughly 30% stayed inconclusive and do not appear here. The list shows a part of the results. A number with no mark means an inactive call. Calls come from the whole dose curve; as a rule, active = well fitted inhibition curve with a large enough effect; inconclusive = small, poorly fitted or top-dose-only effect; inactive = flat fitted curve, though single readings scatter.

target: Luciferin 4-monooxygenase (Photinus pyralis) (UniProt P08659); assay: qHTS of Nrf2 Activators: Hit Validation in Secondary FLuc Assay; conditions: firefly luciferase inhibition counter-screen, luminescence; series mostly up to 57.5 µM; activity, negative = inhibition: at the top concentration; note: nearly all actives have a fitted effect of over 65% in size
Procedure, shortened: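 Counter-screen on purified firefly luciferase with ATP and D-luciferin at Km concentrations; compounds flagged if they inhibit the enzyme, indicating possible reporter stabilization rather than ARE activation.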
% is set by controls: 0 for no effect and ±100 for the full control effect; potency is the fitted concentration of half-maximal effect.

SMILES	activity, negative = inhibition [%]	Potency
O=C(NNC(=O)c1nc(Cl)ccc1Cl)c1ccc(F)cc1	-24.8	–
COC(=O)C1=C(C)N(C)C(=O)/C1=C\c1ccco1	-22.6	–
O=[N+]([O-])c1cc(-c2nc(-c3ccccc3)no2)ccc1NCc1cccnc1	–	4.78 µM (active)
CCOc1ccsc1C(=O)NNC(=O)c1ccco1	4.68	–
COc1cc(OC)cc(C(=O)O/N=C(\N)c2cccc(C)c2)c1	–	9.53 µM (active)
N=c1oc2ccccc2cc1-c1nc(-c2ccccc2)cs1	–	2.69 µM (active)
Cc1nn(-c2ccc3ccccc3c2)c(=O)c2ccccc12	–	3.38 µM (active)
Cc1ccc(Nc2nc(C(N)=O)c(NC(=O)c3ccccc3Br)s2)cc1	–	13.5 µM (active)
COc1ccc(Cl)cc1C(=O)O/N=C(\N)c1ccncc1	-28.3	–
O=C(Nc1ccccc1[N+](=O)[O-])C1COc2ccccc2O1 (stereo not drawn)	–	3.01 µM (active)
Cc1cc(=O)n2nc(-c3ccccc3)sc2c1C#N	–	23.9 µM (active)
Cc1cc(C(=O)Nc2cc(Br)ccc2O)on1	-27.5	–
O=C1/C(=C\c2ccc(Cl)cc2)CCC1CNc1ccc(Cl)cc1 (stereo not drawn)	–	19 µM (active)
O=C(Nc1ccc(Br)c(C(F)(F)F)c1)c1ccccc1	–	9.53 µM (active)
Fc1cccc(Cc2c(-c3ccco3)nc3c4ccccc4ccn23)c1	–	0.379 µM (active)
COc1cccc(/C=C2/CCC(CN(C)C)C2=O)c1 (stereo not drawn)	–	1.51 µM (active)

SMILES	activity, negative = inhibition [%]	Potency
Cc1cc(NC(=O)CC(C)(C)C)nc2c1c(=O)oc1ccccc12	-2.51	–
COc1cccc(NC(=O)c2nc(SC)ncc2Cl)c1	-0.657	–
O=C(/C(C=Nc1ccc(F)cc1)=C(/O)c1ccco1)C(F)(F)F	–	10.7 µM (active)
Brc1cc2c(cc1/C=N/Nc1nc3ccccc3s1)OCO2	–	2.69 µM (active)
Cc1ccc(-c2cc(-c3cccc(F)c3)n[nH]2)c(O)c1	–	1.2 µM (active)
O=[N+]([O-])c1cccc2ccc(/C=C/c3ccc(F)cc3)nc12	–	2.39 µM (active)
O=[N+]([O-])c1cc(Cl)cc(/C=N/Nc2nc3ccccc3s2)c1O	–	13.5 µM (active)
Cn1c(NCc2ccc3occc3c2)nc2cc(-c3cccc(C(F)(F)F)c3)sc2c1=O	-5.21	–
CN(C)CCNC(=O)c1cccc2ccc(-c3ccc(-c4ccccc4)cc3)nc12	-22.3	–
Cc1cc(C)cc(NC(=O)Nc2cccs2)c1	–	2.39 µM (active)
CSc1nnc(-c2ccco2)c(-c2ccco2)n1	–	4.78 µM (active)
CCNc1ccc(-c2nc(-c3ccco3)no2)cc1[N+](=O)[O-]	–	0.19 µM (active)
Cc1ccc2cccc(NC(=S)NC(=O)c3ccccc3)c2n1	–	6.01 µM (active)
CCC(CC)c1nnc(NC(=O)/C=C/c2ccco2)s1	-1.49	–
O=C1/C(=C/c2ccccc2O)SC(=S)N1Cc1cccnc1	–	16.9 µM (active)
